Where “and” joins values, the source holds several entries; their conditions need not be identical. Equal entries are not always repeated. Records with an inconclusive call do not appear. Where a call stands in place of a potency, no number is given. Calls of active or inactive are those of the source. Unless noted, calls come from the whole dose curve; as a rule, active = well fitted curve in the direction sought with a large enough effect; inconclusive = small, poorly fitted or top-dose-only effect, or another doubt; inactive = no such curve, though single readings can be large; an effect the other way counts as inactive or inconclusive.
Legend:
[1] = qHTS of Trypanosoma Brucei Inhibitors: LOPAC Validation (AID 624147)
Summary of the method: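 Screened from lowest to highest concentration, compounds were pinned into TbPYK/substrate mixtures, and ADP (130 uM final) was added. Plates sat at room temperature for 45 min prior to Kinase-Glo Plus detection by luminescence.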

[2] = target: Glucagon-like peptide 1 receptor (Homo sapiens) (UniProt P43220); assay: qHTS of GLP-1 Receptor Agonists: LOPAC Validation (AID 624148);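 note: higher luminescence signal means agonism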
Summary of the method: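 HEK293 cells stably co-expressing GLP-1R and a cAMP-responsive luciferase reporter, plated 12 hours before compound, then incubated 4-6 hr at 37 deg C. Luminescence read 12 min after detection reagent.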

[3] = qHTS of Nrf2 Activators: LOPAC Validation (AID 624149)
Summary of the method: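 Luciferase signal from ARE activation, read with Steady-Glo after 30 min at room temperature. Compounds were pin-transferred onto AREc32_Fluc cells (1000/well, OPTI-MEM/5% FBS, seeded overnight) and left 24 hr at 37 deg C.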

[4] = HTS Assay for Allosteric Antagonists of the Human D2 Dopamine Receptor: Hit Validation in HTRF (AID 624455);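 note: stable D1 dopamine receptor cell line scored for blocking the D1 response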
Summary of the method: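 Inhibition of the D1-mediated response was measured by HTRF. Cells used were a line stably expressing the D1 dopamine receptor.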

[5] = Cell Proliferation Assay against the TMD8 Cell Line (AID 651645); settings: TMD8 DLBCL cell line proliferation/viability; at 46.1 µM (top of the series);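 note: cells exposed to compound for 48 h before reading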
Summary of the method: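 500 TMD8 cells/well, RPMI + Glutamax, no phenol red, 5% FBS; cpd added immediately; 48 h, 37C, 5% CO2; CellTiter-Glo, luminescence. Controls: DMSO = 100%, bortezomib 9.2 uM final = 0%.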

[6] = Cell Proliferation Assay against the HBL1 Cell Line (AID 651646); settings: HBL1 DLBCL cells; at 46.1 µM (top of the series);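 note: cells exposed to compound for 48 h before reading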
Summary of the method: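 HBL1, 500 cells/well, RPMI no phenol red + 5% FBS; cpd pinned, 48 h 37C/5% CO2; CellTiter-Glo, 15 min RT, luminescence. % activity: DMSO = 100%, bortezomib 9.2 uM final = 0%.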

[7] = Cell Proliferation Assay against the TMD8 Cell Line (Caspase readout at 16 hrs) (AID 651712); settings: TMD8 lymphoma cells, caspase activation luminescence; note: potency is the fitted concentration of half-maximal effect
Summary of the method: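 Caspase-Glo luminescence after 16 h compound exposure of TMD8 cells, 37 °C, 5% CO2. Medium: RPMI without phenol red, 5% FBS. Normalisation: DMSO = 0%, bortezomib 9.2 uM final = 100%.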

[8] = Cell Proliferation Assay against the TMD8 Cell Line (Caspase readout at 8 hrs) (AID 651713); settings: TMD8 lymphoma cells, caspase activation luminescence; note: potency is the fitted concentration of half-maximal effect
Text: One class of targeted therapeutics showing early clinical success in killing of ABC DLBCL lines are small molecule inhibitors of the Bruton tyrosine kinase (BTK) 11. Thus, we chose to investigate what additional compounds, if any, would synergize with the BTK inhibitor Ibrutinib (PCI-32765).
Prior to any combination assays, using an NCATS developed oncology compound library called the Mechanism of Interrogation Plate (MIPE), two well studied ABC DLBCL lines (TMD8 and HBL1) were screened using a cell viability assay (CellTiterGlo) and a 12-point titration series for each single agent. These initial experiments offered insight into the concentration range that offered the best coverage of activity and non-activity to assure relevant data is generated. […]
A total of 500 log growing TMD8 cells are seeded per well in 5 uL of a RPMI with glutamine (or Glutamax), without phenol red plus 5% FBS and 1X Pen/Strep into 1536 -solid white high base tissue culture treated Greiner One Bio Plates (789173-F) using a multidrop combi dispenser and a small sterile cassette. […] The plates are then spun at 1000 rpms to remove bubbles and incubated for 15 minutes at room temperature before read on a ViewLux using a luminescent filter with a 10 second exposure. The relative luciferase units are used to calculated percent activity using DMSO as 0% and Bortezomib as 100%.

[9] = qHTS assay for small molecule agonists of the antioxidant response element (ARE) signaling pathway (AID 651741; active = well fitted activation curve with a large enough effect in the signal ratio; the % refers to the signal ratio; note: potency is the fitted concentration of half-maximal effect)
Summary of the method: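 Stably integrated ARE-beta-lactamase reporter HepG2 cells; 16 h compound incubation, 37 C; LiveBLAzer FRET substrate 2 h at room temperature; fluorescence intensity.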

[10] = qHTS assay for small molecule activators of the p53 signaling pathway (AID 651743; active = well fitted activation curve with a large enough effect in the signal ratio, not every such curve was filed as active; the % refers to the signal ratio; note: potency is the fitted concentration of half-maximal effect); settings: HCT-116 p53RE-bla, beta-lactamase FRET ratio, 16 h; activation: stronger effect = higher value
Summary of the method: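 Following 16 hours of compound exposure at 37 C, HCT-116 cells bearing the p53RE-bla reporter were loaded with LiveBLAzer B/G FRET substrate for 2 hours at room temperature and fluorescence intensity was recorded.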

Glucagon-like peptide 1 receptor (Homo sapiens), sequence (P43220 whole entry, looked up): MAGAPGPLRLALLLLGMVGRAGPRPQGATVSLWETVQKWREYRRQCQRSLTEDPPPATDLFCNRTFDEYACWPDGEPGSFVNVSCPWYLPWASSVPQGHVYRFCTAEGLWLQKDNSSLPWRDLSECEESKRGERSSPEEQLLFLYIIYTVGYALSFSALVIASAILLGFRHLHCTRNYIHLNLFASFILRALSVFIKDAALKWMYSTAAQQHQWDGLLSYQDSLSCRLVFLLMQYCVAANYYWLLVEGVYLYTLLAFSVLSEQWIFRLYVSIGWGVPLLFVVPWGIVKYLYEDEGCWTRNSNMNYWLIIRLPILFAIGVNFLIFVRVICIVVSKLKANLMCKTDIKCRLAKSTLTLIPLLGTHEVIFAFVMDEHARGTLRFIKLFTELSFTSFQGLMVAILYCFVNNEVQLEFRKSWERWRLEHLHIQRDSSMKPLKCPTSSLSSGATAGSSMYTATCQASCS

With `CN(C)c1cc2c(Nc3ccc4c(cnn4Cc4ccccc4)c3)ncnc2cn1` the outcome [1] was “inactive”, the outcome [2] was “inactive” and the outcome [3] was “inactive”. For the same compound, the outcome [4] was “inactive”.
With `C[N+](C)(C)CCO` the outcome [1] was “inactive”, the outcome [2] was “inactive” and the outcome [3] was “inactive”. The outcome [4] was “inactive”.
With `Brc1ccc([C@H]2CN3CCSC3=N2)cc1` the outcome [1] was “inactive”, the outcome [2] was “inactive” and the outcome [3] was “inactive”. The outcome [4] was “inactive”.
In the case of `C[C@@H](O[C@H]1OCCN(Cc2n[nH]c(=O)[nH]2)[C@H]1c1ccc(F)cc1)c1cc(C(F)(F)F)cc(C(F)(F)F)c1`, the viability (% of control) [5] was 8.07%, the viability, percent of control [6] was 8.93% and the Potency [7] was 11.8 µM (active). The Potency [8] was 33.2 µM (active).
With `O=C1NC(=O)/C(=C/c2ccc3c(c2)OC(F)(F)O3)S1` the outcome [1] was “inactive”, the outcome [2] was “inactive” and the outcome [3] was “inactive”. For the same compound, the outcome [4] was “inactive”.
With `COC(=O)C1=CO[C@@H](O)[C@@H]2C(CO)=CC[C@H]12` the outcome [1] was “inactive”, the outcome [2] was “inactive” and the outcome [3] was “inactive”. The outcome [4] was “inactive”.
In the case of `O=C1NC(c2cccc([N+](=O)[O-])c2)=CCN1c1ccccc1O`, the outcome [1] was “inactive”, the outcome [2] was “inactive” and the outcome [3] was “inactive”. The outcome [4] was “inactive”.
For `CCN(CC)CCNC(=O)c1ccc(NS(C)(=O)=O)cc1`, the outcome [1] was “inactive”, the outcome [2] was “inactive” and the outcome [3] was “inactive”. For the same compound, the outcome [4] was “inactive”.
In the case of `O=[N+]([O-])c1ccc(-c2nc(-c3ccc(F)cc3)c(-c3ccncc3)[nH]2)cc1`, the outcome [1] was “inactive”, the outcome [2] was “inactive” and the outcome [3] was “inactive”. The outcome [4] was “inactive”.
In the case of `Cn1cnc2c(NCc3ccccc3)nc(NCCO)nc21`, the outcome [1] was “inactive”, the outcome [2] was “inactive” and the outcome [3] was “inactive”. For the same compound, the outcome [4] was “inactive”.
In the case of `Cc1ncc(CO)c(CO)c1O`, the Potency [9] was “inactive”.
For `COc1cccc2c1[C@@H]1CN(CCCCn3c(=O)[nH]c4c(sc5ncc(-c6ccccc6)nc54)c3=O)C[C@@H]1CO2`, the outcome [1] was “inactive”, the outcome [2] was “inactive” and the outcome [3] was “inactive”. The outcome [4] was “inactive”.
For `NC(N)=NCCCCN=C(N)N`, the outcome [1] was “inactive”, the outcome [2] was “inactive” and the outcome [3] was “inactive”. The outcome [4] was “inactive”.
In the case of `Nc1ccc(O)cc1`, the Potency [9] was 26.6 µM (active).
For `CC(C)N(CCC(=O)c1ccc2ccccc2c1)Cc1ccccc1`, the outcome [1] was “inactive”, the outcome [2] was “inactive” and the outcome [3] was “inactive”. The outcome [4] was “inactive”.
With `N[C@@H](Cn1ccc(=O)c(O)c1)C(=O)O` the outcome [1] was “inactive”, the outcome [2] was “inactive” and the outcome [3] was “inactive”. The outcome [4] was “inactive”.
In the case of `Nc1ncnc2n[nH]c(Nc3ccc(F)cc3)c12`, the outcome [1] was “inactive”, the outcome [2] was “inactive” and the outcome [3] was “inactive”. For the same compound, the outcome [4] was “inactive”.
With `Clc1ccc2c(c1)N=C(N1CCNCC1)c1ccccc1N2` the outcome [1] was “inactive”, the outcome [2] was “inactive” and the outcome [3] was “inactive”. The outcome [4] was “inactive”.
For `COc1ccccc1N1CCN(CCN2C(=O)CC3(CCCC3)CC2=O)CC1`, the outcome [1] was “inactive”, the outcome [2] was “inactive” and the outcome [3] was “inactive”. The outcome [4] was “inactive”.
For `Cc1nn(-c2ccccc2)c(C)c1/C=N/N1CCN(Cc2ccccc2)CC1`, the outcome [1] was “inactive”, the outcome [2] was “inactive” and the outcome [3] was “inactive”. For the same compound, the outcome [4] was “inactive”.
With `O=C(Oc1ccccc1)c1ccccc1O` the Potency [9] was “inactive”.
With `Nc1cccc2c(N)cccc12` the activation [10] was -3.42% (inactive) and 1.45% (inactive).
With `CC(=O)OC/C=C(C)/C=C/C=C(C)/C=C/C1=C(C)CCCC1(C)C` the Potency [9] was 42.2 µM (active) and 54.5 µM (active) and the activation [10] was -8.23% (inactive) and -2.69% (inactive).
In the case of `c1ccc2occc2c1`, the activation [10] was -0.261% (inactive) and -6.48% (inactive) and -3.89% (inactive).
In the case of `COc1cc(C=O)ccc1O`, the activation [10] was -5.16% (inactive) and -4.75% (inactive).
For `CC(C)(c1ccc(O)cc1)c1ccc(O)cc1`, the activation [10] was -1.88% (inactive) and -5.31% (inactive) and -3.08% (inactive).
With `Cc1cc(C(C)(C)C)c(O)c(C(C)(C)C)c1` the Potency [9] was “inactive” and the activation [10] was -3.94% (inactive) and -1.07% (inactive).
With `OCc1c[nH]c2ccccc12` the Potency [9] was 66.8 µM (active) and the activation [10] was -1.58% (inactive).
With `Brc1ccccc1-c1ccccc1` the Potency [9] was “inactive” and the activation [10] was 0.157% (inactive).
For `OCCOCCN1CCN(C(c2ccccc2)c2ccc(Cl)cc2)CC1` (stereo unspecified), the Potency [9] was “inactive” and the activation [10] was -1.54% (inactive).
With `C1=CC2C3C=CC(C3)C2C1` (stereo unspecified) the Potency [9] was “inactive” and the activation [10] was -1.4% (inactive).
For `Nc1c2ccccc2nc2ccccc12`, the Potency [9] was 10.6 µM (active) and the Potency [10] was 11.2 µM (active).
In the case of `Cc1ccc(O)cc1`, the activation [10] was -3.91% (inactive).
With `CC(C)C(C)(C)C(C)(C)C(C)(C)S` the Potency [9] was “inactive” and the activation [10] was 1.86% (inactive) and -1.44% (inactive).
For `CCCC(=O)c1cc(O)c(O)cc1O`, the activation [10] was -5.77% (inactive).
In the case of `COC(=O)c1c(Cl)c(Cl)c(C(=O)OC)c(Cl)c1Cl`, the Potency [9] was 54.5 µM (active) and the activation [10] was 1.22% (inactive).
For `Oc1ccccc1`, the activation [10] was -2.44% (inactive) and -1.24% (inactive) and 0.0138% (inactive).
With `CCCCC(CC)COC(=O)c1ccccc1C(=O)O` (stereo unspecified) the activation [10] was -2.67% (inactive) and -0.261% (inactive).

Reference: PubChem BioAssay (NCATS)
